# FUS suppressor – suppressors of FUS proteinopathy in yeast; S. cerevisiae FUS-expressing, growth rescue, OD600, 24 h; Potency, µM (series often up to 76.6 µM), usual class: activators; actives 0.24% (n = 390,000); AID 1347120; also: nearly all actives have a fitted effect of over 55% in size
#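 Read-out: OD at 600 nm after 24hr at 30C, reporting rescue of FUS-induced yeast toxicity. Cells at OD 0.005 in galactose (2%) minimal medium; compounds tested in a dilution series; CP55940 titration from 92uM final as control.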
# aSyn rescue – rescues yeast growth from alpha-synuclein toxicity. Potency, µM (top dose mostly 46.1 µM), actives largely listed as activators. Yeast expressing alpha-synuclein, growth rescue, BacTiter-Glo, 24 h. AID 652106. actives 0.14% (n = 370,000); also: nearly all actives have a fitted effect of over 65% in size
#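 Readout is rescue of growth in alpha-synuclein-expressing yeast, so inhibitors of toxicity appear as activators. Growth after 24 hr at 30 deg C in galactose medium is quantified by luminescence.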
# TDP-43 yeast inh – rescues yeast growth from TDP-43 toxicity; Potency, µM (titrated, usually from 46.1 µM), actives largely listed as activators; TDP-43 expressing yeast growth rescue, BacTiter-Glo, 24 h; actives 1.8% (n = 410,000); also: nearly all actives have a fitted effect of over 50% in size
#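 Luminescence from BacTiter-Glo reports growth of TDP-43-expressing yeast after 24 hr at 30 deg C with compound. Cells were raffinose-pregrown to mid-log, then seeded in galactose medium at OD600=0.02.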
# Glioma ERSR ind – inducers of ER stress response in human glioma cells; U87-MG GRP78 promoter luciferase reporter, 16 h; Potency, µM, actives largely listed as activators; actives 0.02% (n = 420,000); also: series mostly up to about 76 µM; nearly all actives have a fitted effect of over 35% in size
#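 ERSR induction read as luciferase luminescence (Bright-Glo, 10 min at room temperature) in stably transfected human U87-MG glioma cells exposed to compounds for 16 h, using GRP78 as sensor.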
# MBNL1 CUG block – blocks human MBNL1 binding to CUG repeat RNA; TR-FRET MBNL1-His/biotin-(CUG)12 binding, 665/545 ratio; Q9NR56; AID 2675; actives 0.036% (n = 280,000); Potency, µM (highest dose often 57.5 µM), usual class: inhibitors; active = well fitted inhibition curve with a large enough effect in the signal ratio, with a control signal flat, not every such curve was filed as active; inconclusive = small, poorly fitted or top-dose-only effect, or effect the other way, or a change in a side signal; inactive = no such curve, though single readings can be large or run the other way; the % refers to the signal ratio
# Target sequence (Q9NR56 whole entry, looked up): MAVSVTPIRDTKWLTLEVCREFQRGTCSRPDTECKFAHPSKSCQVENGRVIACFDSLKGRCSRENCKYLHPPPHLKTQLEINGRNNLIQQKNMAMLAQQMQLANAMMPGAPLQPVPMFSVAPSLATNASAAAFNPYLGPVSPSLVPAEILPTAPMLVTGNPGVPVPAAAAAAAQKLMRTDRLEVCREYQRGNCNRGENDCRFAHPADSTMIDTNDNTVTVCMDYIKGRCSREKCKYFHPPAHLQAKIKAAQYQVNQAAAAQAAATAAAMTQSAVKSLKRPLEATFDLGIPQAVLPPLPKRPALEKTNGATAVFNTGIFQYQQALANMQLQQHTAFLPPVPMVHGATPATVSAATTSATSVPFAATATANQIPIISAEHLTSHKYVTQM
#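 Inhibition of protein-RNA binding appears as loss of TR-FRET between terbium anti-His antibody on MBNL1-His and streptavidin-XL665 on biotin-(CUG)12. Activity is normalized to buffer-only and uninhibited-complex controls.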
# Abeta yeast res – restores growth of yeast expressing A-beta42 peptide; yeast expressing A-beta42, growth rescue, OD600, 48 h; response scale: 0% DMSO, 100% iron-clioquinol control; AID 1347071; actives 0.063% (n = 410,000); Potency, µM (doses to about 46.1 µM), hits mostly activators; also: nearly all actives have a fitted effect of over 55% in size
#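 Growth rescue measured by 600 nm absorbance after 48 h yeast culture at 30 C with compound. Values normalized between DMSO and an equimolar ferric chloride plus clioquinol control.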
# Numbers stand for hits; n = inactive; u = inconclusive; x = no result given; [ ] = remark or other dose. In the library only some 2% were active in any assay of this set; here they are far more common. Unless noted, calls follow the shape of the dose curve; as a rule, active = well fitted curve in the direction sought with a large enough effect; inconclusive = small, poorly fitted or top-dose-only effect, or another doubt; inactive = no such curve, though single readings can be large; an effect the other way counts as inactive or inconclusive.
SMILES,FUS suppressor,aSyn rescue,TDP-43 yeast inh,Glioma ERSR ind,MBNL1 CUG block,Abeta yeast res
CCCN(CCC)CCNC(=O)c1cc2c(=O)n(C)c3ccccc3c2n1C,n,11.2µM,n,n,n,n
CCCCC(=O)N1CCc2cc(OC)c(OC)cc2C1COc1ccc(C(=O)OCC)cc1 (configuration not stated),u,n,22µM,n,x,n
O=C(N/N=C/c1ccc(-c2ccccc2Cl)o1)c1ccccc1,n,n,n,n,n,n
O=C(CSc1ccc(-c2ccccn2)nn1)Nc1ccc(F)c(F)c1,n,n,13µM,n,n,n
CN=C(NC)NCc1ccccc1,x,x,x,n,x,x
CCCn1c(CC)nc([N+](=O)[O-])c1S(=O)(=O)c1ccccc1,n,n,25µM,n,n,n
COc1ccc(Cn2c(NC(=O)c3ccccc3)nc(Cc3ccccc3)c2Cc2ccccc2)cc1,n,x,x,x,x,x
Clc1ccc(-c2cc3ccccc3nc2N2CCOCC2)cc1,n,n,17.8µM,n,x,n
CCNC(=O)n1nccc1C(C)Oc1cccc(C(F)(F)F)c1 (configuration not stated),n,n,16µM,n,n,n
COCc1c(C(=O)N2CCCCCC2)cnn1-c1nccc(-c2cccs2)n1,x,x,x,n,x,x
c1ccc(-c2nn3c(-c4ccco4)nnc3s2)nc1,n,n,n,n,n,n
O=C(N/N=C/c1cccnc1)c1cc(-c2ccccc2)nc2ccccc12,n,n,n,n,n,n
CCCCN(C(=O)c1oc2ccc(OCC)cc2c1C)c1c(N)n(CCCC)c(=O)[nH]c1=O,x,n,n,n,x,n
Fc1ccc(C(NCCc2ccc(Cl)cc2)c2nnc(-c3ccccc3Cl)o2)cc1 (configuration not stated),n,x,32µM,n,x,n
COc1ccc(OC)c(NC(=O)Nc2c(O)ccc3ccccc23)c1,n,n,n,n,x,n
CCOC(=O)c1c(C)oc2cc(Br)c(O)c(Br)c12,n,n,12.6µM,n,n,n
Cc1ccccc1CNC(=O)CCC(=O)N1CCSc2ccccc21,n,x,n,n,x,n
COCc1ccc(CN2CCOc3ccc(C4=Cc5ccccc5C4)cc3C2)o1,x,x,x,n,x,x
O=C(NN=Cc1ccc(O)cc1)c1cc(-c2ccc(Cl)cc2)n[nH]1,n,x,x,x,x,x
COc1cc(=O)n2c(c1C(=O)N(C)Cc1cscn1)CCN(C(=O)c1cccc(C)c1C)CC2,x,x,x,n,x,x
COc1ccc(CN2CCOc3ccc(CN4CCC(O)(c5cccnc5)CC4)cc3C2)c(C)c1C,x,x,x,n,x,x
O=C1C=C(C#Cc2ccccc2)C[C@@H](c2ccc(F)cc2)C1,n,n,18µM,u,x,n
COc1cccc(Cn2cnc3c(cnn3C(C)(C)C)c2=O)c1,x,x,x,n,x,x
O=[N+]([O-])c1cc(/C=N/O)ccc1Sc1ccccc1,n,n,3.2µM,n,u,n
Cc1nc2cc(-c3ccc(Cl)cc3)nn2c(C)c1CCC(=O)NC(C)c1ccc2c(c1)OCCO2 (configuration not stated),n,n,28µM,n,n,n
SMILES,FUS suppressor,aSyn rescue,TDP-43 yeast inh,Glioma ERSR ind,MBNL1 CUG block,Abeta yeast res
Cc1cccc2cc(CN(C(=O)c3ccc(N4CCCCC4)cc3)C3CC3)c(N3CCC(O)CC3)nc12,x,x,x,n,x,x
CCCCCc1ccc(-c2ccc(=O)[nH]n2)cc1,n,n,17.8µM,n,n,n
O=C(c1ccc2c(c1)OCCO2)N1CCN(c2nc(-c3cccs3)nc3ccccc23)CC1,x,n,x,x,x,x
COc1ccc(C(=O)NCC2Cc3cc(C)cc(-c4cc(C(C)=O)ccc4F)c3O2)c(OC)c1OC (configuration not stated),x,x,x,n,x,x
COC(=O)c1cccc(C(=O)NCc2nc(-c3cccc(NC(=O)c4ccoc4C)c3)oc2C)c1,x,x,x,n,x,x
Cc1ccc(C)c(NC(=S)NCCc2ccc(F)cc2)c1,n,n,u,n,n,u
CCOC(=O)c1c(NC(C)=O)sc2c(O)c(Br)cc(Br)c12,x,n,12.6µM,n,n,n
CCOc1ccc(N2C(=O)CC(N(C)Cc3ccccc3)C2=O)cc1 (configuration not stated),n,n,18µM,n,n,n
CCOc1cc2c(cc1OCC)C(c1ccc(F)cc1)NCC2 (configuration not stated),n,n,n,n,x,n
O=c1c2ccccc2nc(-c2ccc([N+](=O)[O-])cc2)n1O,n,u,n[9.22 µM],n,x,n
CN(N)c1nc(-c2ccccc2)cc(-c2ccccc2)n1,n,n,11µM,n,n,n
Cc1cccc(OCCSCc2nc3ccccc3[nH]2)c1,n,n,n,n,n,n
O=C(C[N+]12CN3CN(CN(C3)C1)C2)c1ccc(I)cc1,x,x,x,n,x,x
CN(Cc1ccccc1)S(=O)(=O)c1cccc(C(=O)OCC2CCCCC2)c1,n,x,x,x,x,x
Brc1cccc(-c2nc3ccc(Br)cn3c2Cc2ccccc2)c1,n,n,28.2µM,n,x,n
Cc1cc(C)nc(S[C@@H]2C[C@@H](C(=O)N3CCCN(C)CC3)N(Cc3cc(F)ccc3F)C2)n1,x,x,x,n,x,x
Cc1cc(S(=O)(=O)c2ccc([N+](=O)[O-])cn2)ccc1Br,n,n,1µM,n,x,n
N/C(=N\OC(=O)CSc1ccccc1)c1cccc([N+](=O)[O-])c1,n,n,20µM,n,x,n
CC(C)(C)c1ccc(Nc2n[nH]c3ccccc23)cc1,u,n,35µM,n,x,n
CNc1ccc(/C=C/c2ccccc2)cc1,x,x,x,n,x,x
CCOC(=O)N1CCN(C(=O)c2cc(COc3cccc(C(F)(F)F)c3)on2)CC1,x,n,10µM,n,n,n
CCc1nnc(NC(=O)c2nc(SCc3ccc(F)cc3)ncc2Cl)s1,u,x,16µM,n,x,n
O=C1c2ccccc2NC(c2cn[nH]c2-c2ccc(Cl)cc2)N1O (configuration not stated),25.1µM,n,n,n,n[11.5 µM],n
O=C1CCC[C@H]2C[C@H](NCc3cccc(F)c3)CC[C@]23CCCN13,n,x,x,x,x,x
C[C@H]1[C@@H](OC(=O)NCc2ccc(Cl)c(Cl)c2)CC[C@@]23CCCN2C(=O)CCC[C@@H]13,n,x,x,x,x,x
CC1CCCCC1NC(=S)NC(=O)c1cccs1 (configuration not stated),n,n,n,n,n,10µM
O=C(NC(=S)Nc1ccc(S(=O)(=O)N2CCCCC2)cc1)c1cccs1,x,n,n,n,n,n
S=C(NCC1(c2ccccc2)CCCC1)Nc1ccccc1,n,n,u,n,n,5.01µM
COc1cccc(CNC(=O)c2cc3c(c(-c4cccc(-c5cccc(C#N)c5)c4)n2)[C@H](CCO)N(S(=O)C(C)(C)C)C3)c1 (some centres not stated),22µM,n,u,n,x,n
C/C(=C\c1ccco1)CN1CCOc2ccc(CN3CCC(Oc4cccnc4)CC3)cc2C1,x,x,x,n,x,x

# High-throughput results (PubChem BioAssay)
